In the OligoGym collection:

target: RHOJ; test: pooled miR-30 sensor sort-seq; sequence = guide strand; details: shRNA
Note: reference of the scale not given here.

Row | Sequence | sensor-assay potency score (higher = more potent)
1 | TTTGAGACCTTTCTGAGTCAGA | -0.62
2 | TAGCACTGTGCTCCGATCGCTT | -0.602
3 | TTTCTCTTTCATATACAGCAAA | -0.918
4 | ATAGTGGTCAAACACAGTGGGC | -0.911
5 | TCAACATCTTCTTCTCGTCGTT | 0.0564
6 | TTGGCTGCCATTCTCATCCCTG | -0.433
7 | AACATCTTCTTCTCGTCGTTGC | 0.438
8 | TTCAACATCTTCTTCTCGTCGT | 0.937
9 | TTCTTCTCGTCGTTGCCCCTGC | -0.309
10 | TTCTGAGTCAGAGCTGAACATT | -1.66
11 | TTGACTTTGTTTTTGATGCGAT | -0.0639
12 | TTCTCTTTCATATACAGCAAAC | -1.56

target: RIC8A; test: as above; details: shRNA

Row | Sequence | sensor-assay potency score (higher = more potent)
13 | TTGTTCCGCAGCATCTCCCCAA | -0.652
14 | TAGTCTCGCACATGGCATCCTG | -1.08
15 | AAGAACTGGACATCGTGGGGGA | 0.415
16 | TACAACATCCATGTCTGCGGAC | -0.737
17 | TTTGAGGATCTCCATGGCCCGC | -1.76
18 | TTGGGCATCATCAAACGTGAAG | -0.89
19 | TTTCAGCTCCTGAAACAGCTGC | -0.481
20 | TTCTAGCACAAGAAGACCGTTG | 0.199
21 | TGGGCCTTCAGGAACTTCCTGG | -0.964
22 | AACATCCAGACACTTGAGGGGC | -0.627
23 | TTCACTCCCATGAACTCCGTGG | 0.138
24 | TACACTCTCCTTCAGCCTGTGT | -1.16
